Source: PubChem BioAssay (The Scripps Research Institute Molecular Screening Center)
GPR151 activ: activates the human receptor GPR151; Q8TDV0; PathHunter beta-arrestin GPR151 cells, luminescence; activation, % at 11.2 µM; 650,000 compounds, 1% hits; AID 1508602; in the data active = activation above about 4.9%
Target sequence (Q8TDV0 whole entry, looked up): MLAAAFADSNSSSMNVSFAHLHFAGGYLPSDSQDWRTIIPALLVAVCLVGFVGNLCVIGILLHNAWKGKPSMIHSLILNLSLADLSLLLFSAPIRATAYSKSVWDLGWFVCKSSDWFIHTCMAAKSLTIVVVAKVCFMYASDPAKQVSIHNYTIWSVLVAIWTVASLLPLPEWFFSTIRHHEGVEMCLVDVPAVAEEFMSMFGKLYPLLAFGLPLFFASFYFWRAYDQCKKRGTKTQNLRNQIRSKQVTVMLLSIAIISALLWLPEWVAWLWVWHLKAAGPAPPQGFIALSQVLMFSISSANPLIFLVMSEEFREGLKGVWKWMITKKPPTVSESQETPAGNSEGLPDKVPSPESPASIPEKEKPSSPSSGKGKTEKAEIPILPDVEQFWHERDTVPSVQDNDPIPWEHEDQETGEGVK
MITF inh: inhibitors of human MITF; AID 1259374; 650,000 compounds, 0.91% hits; inhibition, % at 2.6 µM; O75030; AlphaScreen MITF homodimerization, bead proximity signal; in the data active = inhibition above about 50%
TEAD-YAP inh: TEAD-YAP interaction inhibition. HEK-TIYL cells, TEAD-Gal4/YAP UAS-luciferase luminescence. 640,000 compounds, 1.4% hits. AID 1259422. inhibition, % at 9.12 µM; in the data active = inhibition above about 32%
FBW7 act: human FBW7 E3 ligase activation, primary screen | AlphaScreen FBW7–phospho-cyclin E peptide binding, activator screen | normalized activity (activation), % at 26.1 µM | Q969H0 | 650,000 compounds, 0.13% hits; in the data active = normalized activity above about 1.9%;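 note: purified mutant Fbw7 with reduced substrate affinity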
MITF inh conf: human MITF inhibition, confirmation | AlphaScreen MITF homodimerization, biotin/His-MITF beads | inhibition, % at 2.6 µM | shares compounds with MITF inh | 4,700 compounds, 16% hits;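 active = inhibition above a cutoff derived from the DMSO control wells, cut at about 28% in these data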;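 note: inhibitors lower the bead chemiluminescence by keeping MITF from dimerizing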
AS interf DR: counter-screen: compounds optically interfering with AlphaScreen. shares compounds with MITF inh. AlphaScreen optical interference counterscreen, cell-free. AID 1259373. 480 compounds, 6% hits. IC50, µM; call rule not given here
AlphaScreen intf2: AlphaScreen optical interference, counter-screen; 4,700 compounds, 7.6% hits; AID 1259376; LysRS AlphaScreen counterscreen, signal interference, triplicate; inhibition, % at 2.6 µM; shares compounds with MITF inh;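 active = inhibition above a cutoff derived from the DMSO control wells, cut at about 30% in these data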
Numbers stand for hits; . = inactive; / = no result shown. Hits are enriched below; roughly 3.5% of the tested compounds scored in any of these assays.

SMILES	GPR151 activ	MITF inh	TEAD-YAP inh	FBW7 act	MITF inh conf	AlphaScreen intf2	others
COc1ccc(C(c2c(N)n(CC(C)C)c(=O)[nH]c2=O)N2CCOCC2)cc1 (stereo not given)	.	.	.	.	/	/
O=c1c2ccccc2nc(SCc2ccccc2Cl)n1Cc1ccco1	.	.	.	.	/	/
CCOc1cc(CN2CCN(Cc3cccc(OC)c3)CC2)ccc1OC	.	.	.	.	/	/
O=C(CN1CCN(Cc2ccc(Cl)c(Cl)c2)CC1)c1ccco1	.	61	.	.	.	.
Nc1cccc(-c2cnn3c(NCC4CC4)ccnc23)c1	.	.	.	.	/	/
Cc1cc(C)c2c(N)c(C(=O)c3ccccc3O)sc2n1	.	.	.	.	/	/
CCOC(=O)c1c(NC(=O)C(C)(C)C)sc(C(=O)Nc2ccccc2F)c1C	.	.	.	.	/	/
Clc1ccccc1-c1ncc2ccccn12	.	63	.	.	.	36
CC1CCN(C2CCN(Cc3ccc([N+](=O)[O-])cc3)CC2)CC1	.	60	.	.	.	.
CC(C(=O)O)N(c1ccc(Cl)cc1)S(C)(=O)=O (stereo not given)	.	.	.	.	/	/
CCC(C)(C)c1ccc(OCCN2CCNCC2)cc1	.	72	.	.	.	.
O=C(O)CNCc1nc2ccccc2[nH]1	.	80.7	.	.	75.8	100.3
O=c1ccc2cc(S(=O)(=O)NCc3ccco3)ccc2o1	.	.	.	.	/	/
CSCCC(NC(=O)C(Cc1ccc(F)cc1)NC(C)=O)C(=O)O (stereo not given)	.	.	.	.	/	/
COC(=O)CCNCC(c1ccco1)N1CCCCC1 (stereo not given)	.	54	.	.	.	.
Cc1cc(NC(=O)CSc2nc3ccccc3c(=O)n2CCC(=O)N2CCN(c3ccccc3)CC2)n[nH]1	.	.	.	.	/	/
O=S(=O)(c1ccc(Cl)s1)N1CCN(Cc2ccc3c(c2)OCO3)CC1	.	.	.	.	/	/
CC(C)n1c(NCCN2CCOCC2)nc2c(NCCN3CCOCC3)ncnc21	.	67	.	.	.	.
c1ccc(-c2cc(N3CCOCC3)nc(-c3ccccn3)n2)cc1	.	77	.	.	.	.
CCOC(=O)CCCCC(=O)c1[nH]c(=O)n(C)c1C	.	106	.	.	95	80
COc1cc(C)ccc1OCCOCCN1CCCC(C)C1 (stereo not given)	.	63.2	.	.	.	.
Cc1ccc(C(C)C)cc1OCCCCN1CCOCC1	.	79	.	.	.	.
CC(C)(c1ccccc1)c1ccc(OCCCN2CCNCC2)cc1	.	58	.	.	.	.
COc1ccc(CN(C)CCc2ccccn2)cc1OCc1ccccc1	.	62	.	.	.	.
O=C1CCCN1CCn1cnc2c(Nc3ccc(Oc4ccccc4)cc3)nc(N3CCc4ccccc4C3)nc21	.	.	.	.	/	/
SMILES	GPR151 activ	MITF inh	TEAD-YAP inh	FBW7 act	MITF inh conf	AlphaScreen intf2	others
Cc1cc(Br)ccc1OCCOCCn1ccnc1	.	63	.	.	.	.
O=C(c1cnn(-c2ccccc2)n1)N1CCC(Cn2cnc3ccccc32)CC1	.	57.7	.	.	.	.
CCOc1ccc(OCCOCCN2CCN(C)CC2)cc1	.	72	.	.	.	.
CC(C)(C)OC(=O)N1C(C(=O)O)CSC1c1cc2c(cc1[N+](=O)[O-])OCO2 (stereo not given)	.	60	.	.	72	.	AS interf DR=.
CCOC(=O)c1c[nH]c2c(C)c(Cl)ccc2c1=O	.	.	.	.	/	/
CCCCn1c(SCc2ccc([N+](=O)[O-])cc2)nc2ccsc2c1=O	.	86	.	.	.	.
Cc1cccc(NCc2ccc(O)c3ncccc23)n1	.	74	.	.	53	91
O=C1C(=O)N(CCBr)C(c2ccccc2)/C1=C(\O)c1ccccc1 (stereo not given)	.	59	.	.	.	.
COc1ccccc1CN1CCN(CC2CC3C=CC2C3)CC1 (stereo not given)	.	68.7	.	.	.	.
O=C(COc1ccc(F)cc1)N/N=C/c1cccc2cccnc12	.	59	.	.	28	86
